# Screening data from PubChem.
# SENP8 block-1: blocks human SENP8 cleavage of Nedd8 substrate | AID 602440 | 360,000 compounds, 0.64% hits | recombinant SENP8, Nedd8 substrate fluorescence | inhibition, % at 20 µM | Q96LD8; in the data active means inhibition mostly above about 40%, no sharp cut-off; inactive means mostly below about 27%
# Target sequence (Q96LD8 whole entry, looked up): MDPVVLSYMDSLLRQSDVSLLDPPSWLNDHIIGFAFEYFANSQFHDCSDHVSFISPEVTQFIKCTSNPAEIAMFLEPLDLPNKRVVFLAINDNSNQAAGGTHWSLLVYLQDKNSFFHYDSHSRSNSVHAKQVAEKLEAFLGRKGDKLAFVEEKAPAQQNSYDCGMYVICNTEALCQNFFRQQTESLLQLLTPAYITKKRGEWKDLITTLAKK
# SENP7 block: blocks the human protease SENP7 | Q9BQF6 | recombinant SENP7, Z-RLRGG-aminoluciferin luminescence, 40 min | inhibition, % at 5 µM | 330,000 compounds, 1.5% hits | AID 434973;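 active means inhibition above about 50% at the single test dose, limit read from the data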
# Target sequence (Q9BQF6 706-1050 limits assumed): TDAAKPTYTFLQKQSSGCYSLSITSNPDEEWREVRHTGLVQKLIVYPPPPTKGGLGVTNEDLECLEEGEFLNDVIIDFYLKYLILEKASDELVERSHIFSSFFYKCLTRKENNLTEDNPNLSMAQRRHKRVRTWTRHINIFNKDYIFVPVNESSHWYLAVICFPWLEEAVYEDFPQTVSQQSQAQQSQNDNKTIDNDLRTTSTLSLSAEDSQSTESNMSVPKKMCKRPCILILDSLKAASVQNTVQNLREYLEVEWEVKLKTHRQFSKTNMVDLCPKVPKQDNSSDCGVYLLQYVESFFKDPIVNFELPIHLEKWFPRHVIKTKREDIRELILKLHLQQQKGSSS
# HSP90 refold inh: inhibitors of HSP90 luciferase refolding in rabbit reticulocyte lysate. inhibition, % at 5.6 µM. luciferase refolding luminescence, 3 h. 290,000 compounds, 0.91% hits. AID 1789;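 active means inhibition above the screen-wide mean plus 3 SD, computed separately per campaign, cut at about 16% in these data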;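 further: inhibitors lower the luminescence because luciferase stays unfolded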
# SENP8 block-2: inhibitors of human SENP8 protease | purified SENP8, Z-RLRGG-aminoluciferin cleavage, luminescence | inhibition, % at 10 µM | 330,000 compounds, 1.2% hits; in the data active means inhibition above about 50%
# SENP6 block: SENP6 protease inhibition. Recombinant SENP6 catalytic domain, aminoluciferin luminescence. inhibition, % at 10 µM. 330,000 compounds, 1.8% hits. AID 2599. Q9GZR1;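 active means inhibition above about 50% at the single tested dose, limit read from the data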
# SENP8 confirm: confirmation of human SENP8 protease inhibitors; shares compounds with SENP7 block; Recombinant SENP8, Z-RLRGG-aminoluciferin luminescence, 60 min; inhibition, % at 12.5 µM; 6,200 compounds, 40% hits; AID 488912;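 active means mean inhibition across replicates above about 50%, limit read from the data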
# SENP6 confirm: human SENP6 inhibition, confirmed; recombinant SENP6, Z-RLRGG-aminoluciferin luminescence; 6,200 compounds, 58% hits; inhibition, % at 12.5 µM; shares compounds with SENP7 block; AID 488915
# SENP7 confirm: confirmation of human SENP7 protease inhibitors | recombinant SENP7, Z-RLRGG-aminoluciferin luminescence, 40 min | shares compounds with SENP7 block | inhibition, % at 12.5 µM | 6,200 compounds, 69% hits
# Casp3 SENP sel: inhibits human caspase-3 in SENP selectivity test | inhibition, % at 12.5 µM | AID 488918 | 6,200 compounds, 60% hits | purified caspase-3, Z-DEVD-aminoluciferin luminescence, 60 min | shares compounds with SENP7 block;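 active means mean inhibition above about 50%, limit read from the data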
# SENP luc ctr: counter-screen for SENP inhibitors: luminescence interference; inhibition, % at 12.5 µM; shares compounds with SENP7 block; Pre-incubated SENP8/Z-RLRGG-aminoluciferin, luciferase luminescence interference; 6,200 compounds, 39% hits; AID 488919;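 active means mean inhibition above about 50% when retested at one dose, limit read from the data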
# A number is an active result; . = inactive; / = no result given. This is a sample that favours compounds with a hit; in the whole collection about 2.7% have one here.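 How the source made its calls, unless noted: active means mean inhibition above about 50% in the one-dose retest (limit read from the data); inactive means the rest.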
SMILES,SENP8 block-1,SENP7 block,HSP90 refold inh,SENP8 block-2,SENP6 block,SENP8 confirm,SENP6 confirm,SENP7 confirm,Casp3 SENP sel,SENP luc ctr
Nc1ccc(NC(=O)c2cccs2)c(Cl)c1,.,.,.,.,.,/,/,/,/,/
N=C(N)c1ccc(N=Nc2c(O)ccc3c2[nH]c2ccccc23)cc1,.,/,/,/,/,/,/,/,/,/
Clc1ccsc1-c1ccc2ccccc2n1,.,81.3,.,67.3,87.5,.,77.6,94.2,51.1,.
Oc1ccc(Br)cc1C=Nc1ccc(Cl)cc1,.,.,.,.,.,/,/,/,/,/
COC(=O)Cn1c2ccc(OC)cc2c2nc3ccccc3nc21,.,.,.,.,.,/,/,/,/,/
C(=N\Nc1ccccn1)/c1c[nH]c2ccccc12,.,.,.,.,.,/,/,/,/,/
Cc1ccc2oc(C(=O)Nc3nonc3C)c(C)c2c1,.,.,.,.,.,/,/,/,/,/
COc1ccc(S(=O)(=O)N2CCN(c3ccccn3)CC2)cc1[N+](=O)[O-],.,.,.,.,85,.,.,.,.,.
Cc1c(N=Nc2c(-c3ccc([N+](=O)[O-])cc3)[nH]n(C(N)=S)c2=O)cccc1[N+](=O)[O-],.,/,.,/,/,/,/,/,/,/
O=S(=O)(Nc1nc2c(s1)CCCC2)c1ccc(F)cc1,.,.,.,.,.,/,/,/,/,/
CSCCC(NC(=O)c1cccc(S(=O)(=O)N2CCOCC2)c1)C(=O)Nc1ccc(F)cc1 (stereo not drawn),.,.,.,.,.,/,/,/,/,/
O=c1[nH]c(Nc2ccccc2Cl)cc2ccccc12,.,92.4,/,95.9,99.4,57.0,86.3,68.6,.,.
Cc1ccc(C)c(NC(=S)c2nc3ccccc3s2)c1,.,.,.,.,.,/,/,/,/,/
COc1ccc(/C=N/OC(=O)Nc2ccccc2OC)cc1,.,81,.,72,.,.,87,.,83,.
CCc1ccc(C=C2SC(=S)N(CCCC(=O)Nc3ccc(C(=O)O)cc3)C2=O)cc1,.,/,/,/,/,/,/,/,/,/
O=C(c1ccc(Cl)cc1)c1coc2ccc(O)cc12,.,77.5,.,78.1,85.9,.,88.1,99.2,72.6,.
CCOC(=O)CNC(=O)C(CO)NC(=O)OCc1ccccc1 (stereo not drawn),.,.,.,.,.,/,/,/,/,/
COc1ccc2c(c1)Cc1sc(NC(=O)c3ccco3)nc1-2,.,94.6,.,88.0,91.7,.,.,87.3,63.7,78.4
O=[N+]([O-])c1c(NCCCO)cc(Sc2nc3ccccc3s2)c2nonc12,.,80,.,91,82,.,.,.,.,.
CCN(CC)S(=O)(=O)c1ccc(C)c(NC(=O)COC(=O)C=C(C)C)c1,.,.,.,.,56,.,.,.,.,.
O=C(O)c1ccc(N/N=C/c2ccc(-c3cccc(Cl)c3)o2)cc1,.,.,.,58,.,82,82,90,.,82
Cc1c(NC(=O)CN2C(=O)NC(CCc3ccccc3)C2=O)c(=O)n(-c2ccccc2)n1C (stereo not drawn),.,.,.,.,.,/,/,/,/,/
CN(Cc1ccccc1)c1nc2c(c(=O)n(C)c(=O)n2C)n1CCSc1ncccn1,.,.,.,.,.,/,/,/,/,/
CCc1ccc(Nc2nnc(SCC(=O)Nc3ccc(C(=O)O)cc3)s2)cc1,.,53,.,52,.,.,51,.,60,.
C=CCn1c(NC(=O)c2ccc(Br)o2)c(S(=O)(=O)c2ccccc2)c2nc3ccccc3nc21,.,.,.,.,73,.,.,.,.,.
SMILES,SENP8 block-1,SENP7 block,HSP90 refold inh,SENP8 block-2,SENP6 block,SENP8 confirm,SENP6 confirm,SENP7 confirm,Casp3 SENP sel,SENP luc ctr
Clc1ccc(/C=N/Nc2nnc(Cl)c3ccccc23)cc1,.,.,.,.,.,/,/,/,/,/
Cc1occc1C(=O)N/N=C/c1cccc2ccccc12,.,92.1,.,88.7,89.8,56.0,87.8,99.7,89.4,.
O=c1c2ccccc2cnn1-c1ccc2ccccc2c1,.,82,.,67,88,53,77,94,80,.
O=C(Nc1nc2c(Cl)cccc2s1)c1ccc([N+](=O)[O-])o1,.,.,.,.,59,.,.,77,.,.
CC(C)n1cnc2c(NCc3ccccc3)cc(N[C@H](C)CO)cc21,.,.,/,81.0,.,85.0,90.4,67.8,97.3,.
Cc1ccc(-c2nc3ccccc3[nH]2)s1,.,97.2,.,92.8,97.0,95.9,96.2,100.3,96.3,95.0
CSc1cccc(NC(=S)N(CCCN2CCCC2)Cc2cccn2Cc2ccc(Cl)cc2)c1,.,.,.,.,.,/,/,/,/,/
Cc1ccc(-c2nc3ccccn3c2NCc2ccc3c(c2)OCO3)cc1,.,.,.,.,51,.,.,.,.,.
CCN(CC(=O)Nc1ccc2c(c1)OCCO2)C(=O)c1ccc([N+](=O)[O-])s1,.,.,/,.,.,/,/,/,/,/
COc1ccc(NC(=O)COc2ccccc2C(=O)NCC(c2ccccc2)N(C)C)cc1Cl (stereo not drawn),.,.,.,.,.,/,/,/,/,/
COc1ccc(CC(=O)OCC(=O)NCCNC(=O)COC(=O)Cc2ccc(OC)cc2)cc1,.,.,/,.,.,/,/,/,/,/
CC(=O)Nc1cccc(-c2nc3ccccc3s2)c1,.,.,.,.,.,/,/,/,/,/
CCSc1nsc(NC(=O)Nc2ccc(F)cc2F)n1,.,.,.,.,52,.,.,65,.,.
COc1cc(OC)cc(-c2nc3ccccc3s2)c1,.,91,.,81,.,92,93,100,82,77
CCOc1cc(Cl)c(CNCCCN2CCOCC2)cc1OC,.,.,.,.,.,/,/,/,/,/
O=C(N/N=C/c1ccncc1)c1ccc(-n2cccc2)cc1,.,.,.,.,.,/,/,/,/,/
COc1ccc(/C=N/NC(=O)c2ccoc2C)cc1O,.,67.2,.,.,75.6,68.5,67.4,88.9,89.9,72.7
Cc1nnc(Sc2cc(NCCO)c([N+](=O)[O-])c3nonc23)s1,.,/,.,/,/,/,/,/,/,/
Clc1ccc2nc3c4ccccc4cnn3c2c1,.,98,.,95,99,94,94,101,92,.
COc1cccc(-n2sc3c(c2=S)-c2cc(OC)ccc2NC3(C)C)c1,.,.,.,.,.,/,/,/,/,/
c1ccc(NC2=Nc3ccccc3CS2)cc1,.,78,.,51,82,.,63,90,69,.
COc1ccc2nc(SCC(C)=O)c(C#N)cc2c1,.,60.1,.,60.9,69.5,.,71.9,92.0,72.5,51.6
CC(/C=C1\SC(=S)N(CCC(=O)Nc2cccc(C(=O)O)c2)C1=O)=C\c1ccccc1,.,.,.,.,.,/,/,/,/,/
O=C(Nc1ccc(OC(F)(F)F)cc1)Nc1cccc([N+](=O)[O-])c1,.,.,.,.,56.1,.,.,71.9,.,.
COc1cc(NC(=O)c2ccccc2)cc(OC)c1,.,.,.,.,54,.,.,68,65,.
